The record followed here is ChEMBL document CHEMBL2218924, “A broad activity screen in support of a chemogenomic map for kinase signalling research and drug discovery” (Biochem J, 2013).

Experiment [1] addresses T1, Serine/threonine-protein kinase TBK1 (Homo sapiens) (UniProt Q9UHD2).
T1 sequence (whole entry): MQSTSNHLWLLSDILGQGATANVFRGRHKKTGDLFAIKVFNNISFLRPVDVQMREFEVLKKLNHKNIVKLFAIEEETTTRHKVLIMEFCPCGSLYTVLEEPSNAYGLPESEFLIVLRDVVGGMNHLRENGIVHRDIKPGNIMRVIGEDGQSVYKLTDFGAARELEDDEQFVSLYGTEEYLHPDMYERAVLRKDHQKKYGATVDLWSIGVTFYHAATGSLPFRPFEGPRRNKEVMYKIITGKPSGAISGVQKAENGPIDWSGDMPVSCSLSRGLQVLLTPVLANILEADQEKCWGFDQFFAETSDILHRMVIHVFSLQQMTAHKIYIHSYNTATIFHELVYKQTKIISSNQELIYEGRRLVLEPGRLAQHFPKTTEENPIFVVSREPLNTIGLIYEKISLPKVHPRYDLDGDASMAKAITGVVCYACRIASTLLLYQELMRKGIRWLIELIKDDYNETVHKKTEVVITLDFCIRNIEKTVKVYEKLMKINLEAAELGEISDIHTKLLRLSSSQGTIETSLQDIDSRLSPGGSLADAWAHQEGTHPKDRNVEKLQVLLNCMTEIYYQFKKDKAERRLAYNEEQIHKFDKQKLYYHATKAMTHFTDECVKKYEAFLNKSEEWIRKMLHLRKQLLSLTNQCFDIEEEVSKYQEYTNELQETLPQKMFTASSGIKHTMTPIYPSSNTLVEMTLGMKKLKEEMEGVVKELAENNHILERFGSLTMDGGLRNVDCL
To be noted: at 10 µM.

The target of experiment [2] is T2, TGF-beta receptor type-1 (Homo sapiens) (UniProt P36897).
T2 sequence (whole entry): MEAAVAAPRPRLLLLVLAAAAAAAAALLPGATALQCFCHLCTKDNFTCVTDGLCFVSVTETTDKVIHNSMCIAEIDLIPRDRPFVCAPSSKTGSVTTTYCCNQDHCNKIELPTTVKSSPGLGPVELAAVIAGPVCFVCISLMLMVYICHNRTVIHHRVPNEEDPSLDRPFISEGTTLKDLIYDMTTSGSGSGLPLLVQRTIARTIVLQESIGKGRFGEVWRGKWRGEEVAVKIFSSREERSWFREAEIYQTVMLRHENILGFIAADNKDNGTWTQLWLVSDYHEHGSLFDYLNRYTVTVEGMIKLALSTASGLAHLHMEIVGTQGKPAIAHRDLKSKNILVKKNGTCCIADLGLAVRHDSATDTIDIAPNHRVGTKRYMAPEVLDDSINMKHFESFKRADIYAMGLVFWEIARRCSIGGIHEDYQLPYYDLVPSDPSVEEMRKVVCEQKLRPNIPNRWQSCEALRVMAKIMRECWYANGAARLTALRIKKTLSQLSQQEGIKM
As to conditions: at 1 µM.

The target in experiment [3] is T2, TGF-beta receptor type-1 (Homo sapiens). As to conditions: at 10 µM.
The target in experiment [4] is Insulin-like growth factor 1 receptor (Homo sapiens) (UniProt P08069). As to conditions: at 1 µM.
Insulin-like growth factor 1 receptor (Homo sapiens), sequence (P08069 31-736 limits assumed): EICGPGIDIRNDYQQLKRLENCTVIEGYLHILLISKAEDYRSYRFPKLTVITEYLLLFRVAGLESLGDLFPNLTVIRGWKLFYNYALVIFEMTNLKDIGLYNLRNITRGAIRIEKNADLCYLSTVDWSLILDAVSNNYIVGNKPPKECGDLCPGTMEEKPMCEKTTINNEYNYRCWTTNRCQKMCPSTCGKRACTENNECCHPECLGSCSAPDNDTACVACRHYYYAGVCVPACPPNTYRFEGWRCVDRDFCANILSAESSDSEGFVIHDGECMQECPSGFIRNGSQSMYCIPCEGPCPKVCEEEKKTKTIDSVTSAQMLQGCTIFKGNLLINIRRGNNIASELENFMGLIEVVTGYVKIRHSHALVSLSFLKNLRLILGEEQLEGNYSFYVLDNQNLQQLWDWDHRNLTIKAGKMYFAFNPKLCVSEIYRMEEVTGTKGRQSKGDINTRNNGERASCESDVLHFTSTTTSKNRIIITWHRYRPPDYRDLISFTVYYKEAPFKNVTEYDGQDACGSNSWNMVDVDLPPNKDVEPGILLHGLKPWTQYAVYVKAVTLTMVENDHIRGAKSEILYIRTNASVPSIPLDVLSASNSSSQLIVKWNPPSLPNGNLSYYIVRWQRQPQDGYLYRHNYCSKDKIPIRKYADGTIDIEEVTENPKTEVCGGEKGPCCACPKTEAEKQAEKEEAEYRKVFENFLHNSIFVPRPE
Insulin-like growth factor 1 receptor (Homo sapiens), sequence (P08069 741-1367 limits assumed): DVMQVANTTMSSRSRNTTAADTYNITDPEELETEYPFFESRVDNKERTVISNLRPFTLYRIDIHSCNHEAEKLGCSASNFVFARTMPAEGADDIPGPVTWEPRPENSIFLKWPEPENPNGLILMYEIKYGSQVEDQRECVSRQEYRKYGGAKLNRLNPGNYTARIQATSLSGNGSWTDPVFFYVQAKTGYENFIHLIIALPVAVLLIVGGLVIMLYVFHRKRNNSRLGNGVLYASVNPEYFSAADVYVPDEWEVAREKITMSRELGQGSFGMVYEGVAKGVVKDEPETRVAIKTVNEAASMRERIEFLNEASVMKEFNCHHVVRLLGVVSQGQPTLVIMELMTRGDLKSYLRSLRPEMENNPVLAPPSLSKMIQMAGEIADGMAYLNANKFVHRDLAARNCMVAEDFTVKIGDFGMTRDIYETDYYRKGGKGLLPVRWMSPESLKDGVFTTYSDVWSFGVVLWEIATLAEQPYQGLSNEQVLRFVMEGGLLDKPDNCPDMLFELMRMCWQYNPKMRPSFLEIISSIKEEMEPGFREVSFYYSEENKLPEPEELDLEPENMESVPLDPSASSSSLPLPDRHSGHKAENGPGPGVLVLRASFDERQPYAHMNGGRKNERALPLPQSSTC
Experiment [5] shares this target. To be noted: at 10 µM.
For experiment [6], the target named is T3, Inhibitor of nuclear factor kappa-B kinase subunit alpha (Homo sapiens) (UniProt O15111).
T3 sequence (whole entry): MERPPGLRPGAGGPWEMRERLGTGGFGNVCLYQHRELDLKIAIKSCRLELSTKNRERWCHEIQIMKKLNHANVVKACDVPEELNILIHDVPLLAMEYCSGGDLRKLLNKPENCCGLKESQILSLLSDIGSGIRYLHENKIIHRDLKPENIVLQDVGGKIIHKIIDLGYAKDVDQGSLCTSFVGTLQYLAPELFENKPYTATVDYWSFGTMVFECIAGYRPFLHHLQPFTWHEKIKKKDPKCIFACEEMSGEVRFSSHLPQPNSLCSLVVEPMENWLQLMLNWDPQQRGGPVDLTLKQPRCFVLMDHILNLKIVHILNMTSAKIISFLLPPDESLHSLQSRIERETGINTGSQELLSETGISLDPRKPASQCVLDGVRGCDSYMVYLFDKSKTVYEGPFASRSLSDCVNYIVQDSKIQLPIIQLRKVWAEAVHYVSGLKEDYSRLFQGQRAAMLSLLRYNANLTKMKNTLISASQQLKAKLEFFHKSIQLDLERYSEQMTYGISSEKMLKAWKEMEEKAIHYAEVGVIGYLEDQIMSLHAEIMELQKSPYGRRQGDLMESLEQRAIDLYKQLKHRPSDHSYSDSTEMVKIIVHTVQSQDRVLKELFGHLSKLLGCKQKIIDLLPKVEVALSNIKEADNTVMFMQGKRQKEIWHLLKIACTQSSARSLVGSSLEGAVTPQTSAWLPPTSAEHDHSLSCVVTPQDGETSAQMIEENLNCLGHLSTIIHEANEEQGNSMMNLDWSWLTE
To be noted: at 1 µM.

Experiment [7] addresses T3, Inhibitor of nuclear factor kappa-B kinase subunit alpha (Homo sapiens). As to conditions: at 10 µM.
Experiment [8] has as its target T4, Inhibitor of nuclear factor kappa-B kinase subunit beta (Homo sapiens) (UniProt O14920).
T4 sequence (whole entry): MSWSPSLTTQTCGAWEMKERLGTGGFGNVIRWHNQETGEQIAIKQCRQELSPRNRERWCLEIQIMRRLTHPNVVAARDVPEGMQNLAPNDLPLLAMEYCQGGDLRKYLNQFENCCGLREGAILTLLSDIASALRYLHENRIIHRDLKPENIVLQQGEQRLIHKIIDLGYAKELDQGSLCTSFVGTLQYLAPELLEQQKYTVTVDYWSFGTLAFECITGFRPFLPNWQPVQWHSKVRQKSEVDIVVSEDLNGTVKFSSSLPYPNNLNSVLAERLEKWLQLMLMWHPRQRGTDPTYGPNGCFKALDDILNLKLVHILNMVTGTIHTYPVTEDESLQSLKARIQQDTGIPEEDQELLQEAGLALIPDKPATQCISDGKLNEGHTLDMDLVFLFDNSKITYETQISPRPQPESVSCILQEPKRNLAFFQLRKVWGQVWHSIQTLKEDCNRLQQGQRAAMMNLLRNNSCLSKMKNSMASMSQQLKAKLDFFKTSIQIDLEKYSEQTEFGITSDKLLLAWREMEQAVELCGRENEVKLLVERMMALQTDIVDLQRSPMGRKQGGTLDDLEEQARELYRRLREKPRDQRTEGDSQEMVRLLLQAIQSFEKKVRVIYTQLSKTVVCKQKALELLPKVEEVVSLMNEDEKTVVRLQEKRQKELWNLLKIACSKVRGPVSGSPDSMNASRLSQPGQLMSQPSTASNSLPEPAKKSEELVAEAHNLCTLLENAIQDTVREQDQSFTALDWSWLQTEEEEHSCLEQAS
To be noted: at 1 µM.

Experiment [9] has as its target T4, Inhibitor of nuclear factor kappa-B kinase subunit beta (Homo sapiens). To be noted: at 10 µM.
Experiment [10] addresses Insulin receptor (Homo sapiens) (UniProt P06213). To be noted: at 1 µM.

Molecules are shown by their SMILES.

Insulin receptor (Homo sapiens), sequence (P06213 28-758 limits assumed): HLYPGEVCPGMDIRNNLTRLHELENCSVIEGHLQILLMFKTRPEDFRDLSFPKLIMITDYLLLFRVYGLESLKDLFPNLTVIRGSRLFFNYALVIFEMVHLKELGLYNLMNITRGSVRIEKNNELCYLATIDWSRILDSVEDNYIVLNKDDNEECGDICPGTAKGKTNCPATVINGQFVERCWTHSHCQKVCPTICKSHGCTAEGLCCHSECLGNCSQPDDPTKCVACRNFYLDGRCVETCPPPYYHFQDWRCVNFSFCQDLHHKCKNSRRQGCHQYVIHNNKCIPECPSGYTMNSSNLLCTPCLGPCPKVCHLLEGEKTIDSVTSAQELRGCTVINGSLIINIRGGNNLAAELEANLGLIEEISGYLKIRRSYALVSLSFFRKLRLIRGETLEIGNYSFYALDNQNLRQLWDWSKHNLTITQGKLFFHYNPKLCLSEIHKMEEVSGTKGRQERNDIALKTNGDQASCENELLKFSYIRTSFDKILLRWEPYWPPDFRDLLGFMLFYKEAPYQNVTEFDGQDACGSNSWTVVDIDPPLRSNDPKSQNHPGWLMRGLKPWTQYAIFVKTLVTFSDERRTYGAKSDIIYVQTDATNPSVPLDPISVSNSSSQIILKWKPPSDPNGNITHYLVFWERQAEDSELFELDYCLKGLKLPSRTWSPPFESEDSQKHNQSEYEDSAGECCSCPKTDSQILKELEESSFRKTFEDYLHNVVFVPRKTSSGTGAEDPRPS
Insulin receptor (Homo sapiens), sequence (P06213 763-1382 limits assumed): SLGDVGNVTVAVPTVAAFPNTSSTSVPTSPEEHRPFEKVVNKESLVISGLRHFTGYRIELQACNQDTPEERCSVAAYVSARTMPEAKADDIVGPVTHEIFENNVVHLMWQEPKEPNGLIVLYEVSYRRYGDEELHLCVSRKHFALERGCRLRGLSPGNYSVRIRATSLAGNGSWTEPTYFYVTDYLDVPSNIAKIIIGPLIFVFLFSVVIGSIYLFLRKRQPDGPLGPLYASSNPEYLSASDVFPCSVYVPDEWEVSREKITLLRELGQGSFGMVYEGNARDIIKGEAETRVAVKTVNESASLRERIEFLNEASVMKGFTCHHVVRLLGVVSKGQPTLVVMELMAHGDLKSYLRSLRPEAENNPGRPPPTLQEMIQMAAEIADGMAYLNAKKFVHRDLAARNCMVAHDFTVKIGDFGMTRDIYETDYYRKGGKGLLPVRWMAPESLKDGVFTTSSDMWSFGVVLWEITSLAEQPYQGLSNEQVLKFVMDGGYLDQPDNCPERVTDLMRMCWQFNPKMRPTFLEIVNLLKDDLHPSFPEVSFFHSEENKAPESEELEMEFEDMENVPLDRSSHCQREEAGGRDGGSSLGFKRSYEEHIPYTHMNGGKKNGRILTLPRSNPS

For the compound `O=c1c2ccccc2[nH]c(=S)n1CCN1CCC(=C(c2ccc(F)cc2)c2ccc(F)cc2)CC1`, the residual activity in experiment [1] was 68%; in experiment [2] it was 95%; in experiment [3], 80%; in experiment [4], 112%; in [5] it was 93%; in [6], 87%. Also, the residual activity was 128% in experiment [7], 114% in experiment [8], 105% in [9] and 109% in experiment [10].

The residual activity is the signal under treatment as a percentage of the control signal.
